Compound activity deposited in PubChem BioAssay by several laboratories.
Compounds with a hit are over-represented: about 1.7% of the library has one in this group of screens.
Vc quorum ag: induces V. cholerae light production without autoinducers; V. cholerae BH1578 lux reporter, luminescence, 6 h; activation, % at 18.7 µM; AID 588436; 350,000 compounds, 0.16% hits; in the data active = activation mostly above about 9.7%, no sharp cut-off; inconclusive = no clear call, values can overlap the other calls; inactive = mostly below about 3.7%
PfHsp40 rescue: rescue of PfHsp40-mediated yeast toxicity; S. cerevisiae expressing PfHsp40, growth rescue, ATP luminescence; growth rescue, % at 12.5 µM; 340,000 compounds, 0.68% hits; AID 504582; in the data active = growth rescue above about 28%, passing the limit was not always enough; inconclusive = no clear call, values can overlap the other calls;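 also: yeast W303a lacking pdr1 and pdr3 grown in galactose medium; growth measured after three days at 30 °C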
Mtb hypoxia inh: inhibitors of hypoxia-regulated fluorescent reporter in Mycobacterium tuberculosis | fluorescence inhibition, % (no concentration beside the values) | M. tuberculosis hypoxia-regulated fluorescent reporter, fluorescence | 300,000 compounds, 0.1% hits; in the data active = fluorescence inhibition mostly above about 23%, no sharp cut-off; inactive = mostly below about 17%
CCHF vOTU inh: CCHFV vOTU protease inhibition; inhibition, % at 11.5 µM; 370,000 compounds, 0.55% hits; Pep-AMC fluorescence; in the data active = inhibition above about 30%; also: 0% = vehicle wells with enzyme and 100% = no enzyme wells
ugtP null kill: kills S. aureus RN4220 lacking UgtP. S. aureus RN4220 ugtP deletion, OD600 growth, 16 h. 330,000 compounds, 0.54% hits. growth inhibition, % (test concentration not listed). AID 1259309; in the data active = growth inhibition above about 68%;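 also: plate controls were untreated wells for no effect and antibiotic for full effect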
RN4220 kill: S. aureus RN4220 growth inhibition | OD600, 16 h | inhibition, % (no concentration beside the values) | 330,000 compounds, 0.33% hits | AID 1259311; in the data active = inhibition above about 85%;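 also: plate controls were untreated cells for no effect and reference antibiotic for full effect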
* = called active by the depositor; i = inactive; ? = inconclusive; / = no result given.

SMILES | Vc quorum ag | PfHsp40 rescue | Mtb hypoxia inh | CCHF vOTU inh | ugtP null kill | RN4220 kill
CC(C)CN(C(=O)c1cccc(S(=O)(=O)N2CCN(Cc3ccccc3)CC2)c1)C1CCS(=O)(=O)C1 (stereo not given) | i | 347* | -7 | -5 | -8 | -5
O=C1CCC/C1=C/Nc1ccc(Cl)cc1 | 1 | 2 | 15 | 19 | 6 | 6
COc1cc(C=NNC(=O)CCN2CCN(C(c3ccccc3)c3ccccc3)CC2)ccc1O | / | / | 0 | / | 2 | -1
CC(=O)c1c(N2CCOCC2)nc2ccc(Br)cc2c1-c1ccccc1 | i | 1 | 14 | 9 | 85* | -7
Cc1ccc(C=NNc2ccc([N+](=O)[O-])cn2)cc1 | / | 36* | 25 | -4 | -11 | 0
CCN1/C(=C\c2ccc3cc(C)ccc3[n+]2CC)Sc2cc(C)c(C)cc21 | 0 | -4 | / | 10 | 100* | 100*
O=C(Cn1cc(C(=O)C(F)(F)F)c2ccccc21)N1CCOCC1 | i | 48* | 11 | -8 | 6 | 5
CCN(C(=O)COC(=O)c1nc(Cl)ccc1Cl)c1c(N)n(Cc2ccccc2)c(=O)[nH]c1=O | 0 | 0 | 30* | -11 | -1 | 3
Clc1ccc(SCCCCn2ccnc2)cc1 | i | 1 | / | 12 | -5 | -9
O=C(O)CCNc1cc(N2CCN(C(=O)c3ccco3)CC2)c2noc3c2c1C(=O)c1ccccc1-3 | -1 | 0 | / | 54* | / | /
O=[N+]([O-])c1c(Nc2ccc(O)cc2)cc(Cl)c2nonc12 | -1 | -3 | / | 9 | 99* | 100*
CC(=O)n1cc(C2C=C(C(=O)N3CCN(Cc4ccc5c(c4)OCO5)CC3)OC(OCc3ccc(CO)cc3)C2)c2ccccc21 (stereo not given) | / | / | 3 | / | 3 | 2
CC(C)CC1CN=C(N(C)C)N1CCCCc1ccccc1 (stereo not given) | / | / | 10 | / | -15 | 1
COc1cc2ncc(C(=O)c3ccccc3)c(N3CCN(Cc4ccccc4)CC3)c2cc1OC | i | 54* | -11 | / | 14 | -6
COc1ccccc1Oc1c(C)oc2cc(OC(=O)N(C)C)ccc2c1=O | i | 93* | -5 | -14 | 6 | 0
CCn1c(=O)c(C(=O)NNC(=O)c2ccccc2F)c(O)c2ccccc21 | 0 | 1 | -2 | 10 | 5 | 16
COc1ccc(C=NNC(=O)c2cc(O)c(O)c(O)c2)cc1COc1ccc(C(=O)OCC(C)C)cc1 | / | / | 5 | / | 99* | 26
C#CCOCCOCCOCCNc1nc(N2CCN(C(=O)C(CCCCN)n3cc(CN)nn3)CC2)nc(N2CCN(C(=O)C(CCCCN)n3cc(CN)nn3)CC2)n1 (stereo not given) | / | / | 3 | / | 0 | 9
Cc1ccc(C(=O)COc2ccccc2-c2ccccc2)cc1 | 0 | 4 | 12 | -1 | 86* | -2
COc1ccc(-c2csc(NC(=O)[C@H](C)N3C(=O)C4CC=CCC4C3=O)n2)cc1OC (stereo not given in full) | 3 | 4 | 4 | 6 | 2 | 32
O=C1C=C(c2cccs2)C[C@H](c2ccccc2)[C@H]1n1nnc([N+](=O)[O-])n1 | i | 1 | 21 | 5 | 98* | 72
Cc1ccc(NC(=S)NN=C2CC3CC=CC23)c(C)c1 (stereo not given) | / | / | -6 | / | -2 | 1
CCC(C(=O)NC1CCN(C)CC1)c1ccccc1 (stereo not given) | i | -1 | 10 | 7 | 4 | 3
C[C@@]12C(=O)Nc3cc(F)c(F)cc3C(=O)N1C1c3cc(Cl)ccc3OCC1C2c1ccccc1 (stereo not given in full) | / | / | -4 | / | -7 | -15
CCOc1ccc(-c2[nH]ncc2Oc2cccc(OC)c2)c(O)c1 | / | 336* | -14 | 0 | 2 | -17
SMILES | Vc quorum ag | PfHsp40 rescue | Mtb hypoxia inh | CCHF vOTU inh | ugtP null kill | RN4220 kill
O=C(N/N=C/c1cc(Cl)cc([N+](=O)[O-])c1O)c1ccccc1NS(=O)(=O)c1cccs1 | 4 | 244* | / | 8 | / | /
COc1ccc(CNC(=O)C2CCN(C(=O)[C@@H](CC(C)C)NC(=O)OC(C)(C)C)CC2)cc1 | 17* | 1 | 0 | -4 | 2 | -20
COC(=O)C1CC(=NNS(=O)(=O)c2ccc(C)cc2)c2ccccc2C1 (stereo not given) | / | / | -5 | / | 3 | 1
CCN1CCN(c2cc(SC(C)C)nc(-c3ccc(OC)cc3)n2)CC1 | 6 | 0 | 14 | 25 | 93* | -3
COc1ccc(-c2cn[nH]c2-c2ccc(OCc3ccccc3)cc2O)cc1 | 0 | 115* | 0 | 1 | 8 | 2
CCOC(=O)c1ccccc1NC(=O)CSc1ccc(-c2ccccn2)nn1 | / | 211* | 13 | 15 | 13 | 5
Cc1nc2c(c(=O)c3ccccc3n2C)c(=O)n1C1CCCCCC1 | -1 | 1 | 13 | -2 | -3 | 6
N=C1SCC(=O)N1c1ncc(Cc2ccccc2Cl)s1 | -1 | 0 | 17 | 15 | 89 | 93*
Cc1c(Br)c([N+](=O)[O-])nn1C(C)C(=O)Nc1ccc2c(c1)OCO2 (stereo not given) | 55* | 1 | 13 | -1 | -1 | 1
Cc1ccc(-n2c(Cl)c(Cl)nc(Cl)c2=O)cc1 | -2 | 42* | 1 | / | 100* | 100*
Cc1ccn2c(Nc3ccc4c(c3)OCO4)c(-c3ccccn3)nc2c1 | 0 | 2 | 6 | 13 | 23 | 48
COc1ccc(S(=O)(=O)N2CCN(C(=O)C3CC(=O)N(c4ccccc4F)C3)CC2)cc1OC (stereo not given) | 0 | -1 | 31* | -1 | 2 | 3
CCN1C(=O)C(=CN2CCCc3ccccc32)SC1=S | / | / | 0 | / | 3 | 10
CC(C)c1ccc(C(=O)NN=Cc2cccc(Cl)c2Cl)cc1 | / | / | / | / | -6 | -7
O=C(NN=Cc1cc(=O)[nH]c(=O)[nH]1)c1ccncc1 | i | 30* | / | -3 | / | /
CCc1ccc(C(=O)OCC(=O)N2CCCCCC2)cc1 | 3 | 0 | 6 | 0 | 10 | 2
COc1ccc(NC(=O)Nc2cccc3c2OC(CN(C)C(=O)Nc2ccc(C(F)(F)F)cc2)C(C)CN(C(C)CO)C3=O)cc1 (stereo not given) | / | / | 2 | / | 4 | -4
COc1cc(OC)c(OC)cc1C=Nn1c(C)nc2ccccc2c1=O | / | / | 3 | / | 5 | 2
COc1ccc(N2CC(C(=O)NN=Cc3ccc([N+](=O)[O-])cc3)CC2=O)cc1 (stereo not given) | / | / | 5 | / | 1 | 1
CC(C)(C)C(=O)Nc1ccc2c(c1)OCCOCCOc1cc(NC(=O)C(C)(C)C)ccc1OCCOCCO2 | 0 | -1 | 36* | -1 | 5 | 5
O=c1oc2ccccc2cc1-c1nc2ccccc2o1 | 0 | 0 | 8 | -309 | 0 | 15
CC(O)C1CCC2C3CCC4=CC(=O)CC[C@]4(C)C3CC[C@]12C (stereo not given in full) | / | / | 4 | / | 3 | 12
